Measured values from PubChem BioAssay AID1863 (Southern Research Specialized Biocontainment Screening …, 2009).
Hit rate of the full screen: of about 300,000 compounds, about 480 (0.16%) were called active.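 The calls were made as follows: active = inhibition over 29.93%, a cutoff 3 SD above the screen mean, later confirmed by dose response; inconclusive = inhibition over 29.93% but no dose response follow-up; inactive = inhibition at most 29.93% or unconfirmed.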 Only a sample is shown. Measured potencies and affinities stand elsewhere.

test: inhibitors of PhoP regulon expression, primary screen, Salmonella Typhimurium, GFP reporter (AID 1863);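 also: 0% = low Mg2+ inducing control and 100% = high Mg2+ repressing control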; conditions: S. Typhimurium PhoP-regulated promoter GFP reporter, 4 h; at 50 µM; stronger effect = higher value

inhibition, inactive:
O=C(Cc1cccs1)NCc1ccncc1 20.6%
CC1(C)CCC/C(=C\c2ccccc2)C1=O -2.34%
O=S(=O)(/N=C(/NNS(=O)(=O)c1ccccc1)c1ccccc1)c1ccccc1 -3.53%
CCN(CC)CCN(C)c1ccc(N2C(=O)C3CC=CCC3C2=O)cc1[N+](=O)[O-] (stereo not drawn) -7.43%
Oc1ccccc1Nc1nc(NCC2CCCO2)c2ccccc2n1 (stereo not drawn) 13.1%
COc1ccc(Nc2nc(NCC3CCCO3)c3ccccc3n2)c(OC)c1 (stereo not drawn) 0.13%
Oc1ccc(Nc2nc(NCC3CCCO3)c3ccccc3n2)cc1 (stereo not drawn) -10.2%
c1ccc(Nc2nc(NCC3CCCO3)c3ccccc3n2)cc1 (stereo not drawn) -1.89%
COCCOCC(O)CN1CCN(c2ccccc2)CC1 (stereo not drawn) 4.06%
COc1ccccc1-c1noc(-c2ccccc2C(=O)NCC2CCCO2)n1 (stereo not drawn) -3.19%
Cc1ccc2nc3c(c(Nc4ccccc4)c2c1)CCC3 21.7%
COc1ccc(Nc2c3ccccc3nc3ccccc23)cc1 -2.51%
COc1ccc(Nc2c3c(nc4ccccc24)CCC3)cc1 12.7%
O=C(O)c1cccc(Nc2c3ccccc3nc3ccccc23)c1 10.2%
c1ccc(Nc2c3c(nc4ccccc24)CCC3)cc1 20.2%
Cc1cc(Nc2cccc(O)c2)c2ccccc2n1 13.6%
CCOc1ccc(Nc2nc(N)c3ccccc3n2)cc1 29.9%
Fc1cccc(Nc2c3c(nc4ccccc24)CCC3)c1 6.97%
Nc1n[nH]c(N)c1N=Nc1ccccc1F -3.09%
CCC(=O)Nc1ccc(C(=O)CSc2nc(N)cc(N)n2)cc1 4.88%
CS(=O)(=O)N1CCN(c2ccccc2NC(=O)c2cccnc2)CC1 -0.66%
CC(C)CCNC(=O)c1c(CSc2ccccc2)noc1C(=O)NCc1ccccc1 -1.54%
Cc1cc(-c2nnc(SCC(=O)Nc3ccc(F)cc3F)n2N)n[nH]1 -6.5%
COc1ccc(S(=O)(=O)N2CCC(C(=O)Nc3c(F)cccc3F)CC2)cc1 14.7%
Cn1c(=O)[nH]c(=O)c2c1nc(CN1CCN(c3ccc(F)cc3)CC1)n2CCCc1ccccc1 -9.74%
CO[C@@]12[C@H](COC(N)=O)C3=C(C(=O)C(C)=C(N)C3=O)N1C[C@@H]1N[C@@H]12 17.4%
COc1ccc(C(=O)N2CCN(c3ncccn3)CC2)cc1 6.73%
COc1ccc(-n2c(SCc3cccnc3)nc3c(c2=O)SCC3)cc1OC -5.3%
Cc1ccccc1OCC(=O)NCC(=O)N/N=C/c1cccc([N+](=O)[O-])c1 -0.52%
CCS(=O)(=O)Nc1c(C)n(C)n(-c2ccccc2)c1=O -5.83%
NS(=O)(=O)c1ccc(CNC(=O)c2cc(-c3cccnc3)nc3ccc(Br)cc23)cc1 -5.23%
Cc1ccccc1N1CCN(C2CCCN(C(=O)c3ccccn3)C2)CC1 (stereo not drawn) -6.14%
Cc1cccc(C(=O)NC(=S)N2CCN(C(=S)NC(=O)c3cccc(C)c3)CC2)c1 12.1%
CCn1cc(S(=O)(=O)c2ccc(OC)cc2)c(=O)c2cc(F)c(N3CCN(C)CC3)cc21 -6.69%
C=CCCCCCCCCC(=O)N1CCN(c2cc3c(cc2F)c(=O)c(C(=O)O)cn3CC)CC1 11.3%
CCn1cc(C(=O)O)c(=O)c2cc(F)c(N3CCN(S(=O)(=O)c4ccc(Br)cc4)CC3)cc21 3.63%
CCn1cc(C(=O)O)c(=O)c2cc(F)c(N3CCN(C(=S)NC(=O)c4cc(OC)cc(OC)c4)CC3)cc21 23.2%
CCn1cc(C(=O)O)c(=O)c2cnc(N3CCN(C(=S)NC(=O)c4ccc(OC)cc4)CC3)nc21 1.6%
CCn1cc(C(=O)O)c(=O)c2cc(F)c(N3CCN(S(=O)(=O)c4ccc(NC(=O)OC)cc4)CC3)cc21 -9.02%
CCc1sc(C(=O)Nc2cccnc2)cc1Br -5.61%
COc1ccc2[nH]cc(CCNC(=O)c3ccc4ccccc4n3)c2c1 -0.1%
CCC(=O)N1CCc2cc(Br)cc(S(=O)(=O)N3CCC(C(=O)NC(C)C)CC3)c21 3.79%
CNc1cc(CSC)nc(SCc2ccc(Cl)c(Cl)c2)n1 -2.03%
O=C(c1ccc2ncsc2c1)N1CCCCC1 0.96%
O=C(O)CCSc1nc2ccccc2n1Cc1ccccc1 -0.57%
NC(=O)CN(c1ccc([N+](=O)[O-])cc1)S(=O)(=O)c1ccccc1 10%
CN(C)C(=O)/C(C#N)=C\c1cc(Br)c(Sc2ccc(Cl)cc2)o1 2.32%
Cc1nc2c(C)cccn2c(=O)c1NC(=O)c1ccco1 6.47%
CCNC(=O)CN1C(=O)NC2(CCOc3ccccc32)C1=O (stereo not drawn) -2.64%
CCn1cc(C(=O)N/N=C(/C)c2ccc(F)cc2)c(=O)c2cc(F)c(N3CCCC3)cc21 -8.17%
CCn1cc(C(=O)NCc2cccc(F)c2)c(=O)c2cc(F)c(N3CCN(C(=O)c4ccco4)CC3)cc21 12.3%
CCn1cc(C(=O)O)c(=O)c2cnc(N3CCN(C(=S)NC(=O)c4ccccc4)CC3)nc21 18.2%
CCn1cc(C(=O)O)c(=O)c2cnc(N3CCN(C(=S)NC(=O)c4ccc(Cl)cc4)CC3)nc21 30.7%
Cc1c(Cl)cccc1NC(=S)N1CCOCC1 -2.07%
O=C(Nc1c2c(nn1-c1cccc(Cl)c1)CS(=O)(=O)C2)C1CC1 -4.19%
CCNC(=S)Nc1ccc(-c2nc3ccccc3[nH]2)cc1 -10.4%
COc1ccc(NC(=O)c2cn3c(nc4ccccc43)c(C#N)c2C)cc1 -3.66%
CC1CCN(S(=O)(=O)c2ccc3c(c2)c(=O)c(C(=O)N2CCOCC2)cn3C)CC1 -0.29%
